Reference: PubChem BioAssay (NCI)
This is part of a sample that, as a whole, favours compounds with a hit. Of some 83,000 tested, about 20% had one in any assay.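 Treatment: one concentration, 48 hours, 96-well format. Scoring: percent growth, with anything below 10 considered active.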

How the values were obtained:
Test in all cases: NCI-60 one-dose screen, 48 h (100 = growth as untreated, 0 = no growth, -100 = all killed)
[1] = system: HCT-15 colon; conditions: 10 µM unless noted
[2] = system: HT29 colon; conditions: 10 µM unless noted
[3] = system: SNB-75 CNS; conditions: 10 µM unless noted
[4] = system: SNB-19 CNS; conditions: 10 µM unless noted
[5] = system: U251 CNS; conditions: 10 µM unless noted
[6] = system: PC-3 prostate; conditions: 10 µM unless noted
[7] = system: SK-MEL-5 melanoma; conditions: 10 µM unless noted
[8] = system: UACC-62 melanoma; conditions: 10 µM unless noted
[9] = system: LOX IMVI melanoma; conditions: 10 µM unless noted
[10] = system: SK-MEL-28 melanoma; conditions: 10 µM unless noted
[11] = system: SK-MEL-2 melanoma; conditions: 10 µM unless noted
[12] = system: SN12C renal; conditions: 10 µM unless noted
[13] = system: UO-31 renal; conditions: 10 µM unless noted
[14] = system: TK-10 renal; conditions: 10 µM unless noted
[15] = system: ACHN renal; conditions: 10 µM unless noted
[16] = system: CAKI-1 renal; conditions: 10 µM unless noted
[17] = system: A498 renal; conditions: 10 µM unless noted
[18] = system: CCRF-CEM leukemia; conditions: 10 µM
[19] = system: MOLT-4 leukemia; conditions: 10 µM unless noted

Measured: growth

Oc1ccc([S+](c2ccc(O)cc2)c2ccc(O)cc2)cc1
inactive: [1] 97.4% | [2] 108% | [3] 92.5% | [4] 99.7% | [5] 103% | [6] 97.9% | [7] 100% | [8] 101% | [9] 107% | [10] 105% | [11] 117% | [12] 95.2% | [13] 87.5% | [14] 115% | [15] 106% | [16] 102% | [17] 71.3% | [18] 100% | [19] 89.2%

CCCCCCCCCCCCCCCCNC(=O)Nc1ccc(C)c(NC(=O)NCCCCCCCCCCCCCCCC)c1
inactive: [1] 105% | [2] 104% | [3] 97% | [4] 96.9% | [5] 100% | [6] 84.5% | [7] 98.4% | [8] 95.5% | [9] 109% | [10] 112% | [11] 117% | [12] 103% | [13] 74.3% | [14] 112% | [15] 98.7% | [16] 117% | [17] 113% | [19] 104%

CCCC[N+](C)(N)CCCC
inactive: [1] 98% | [2] 101% | [3] 93.3% | [4] 104% | [5] 106% | [6] 90.5% | [7] 108% | [8] 105% | [9] 87.3% | [10] 109% | [11] 108% | [12] 104% | [13] 91.7% | [14] 109% | [15] 99.7% | [16] 94.4% | [17] 115% | [19] 94.6%

CCCCCCCCCCCCCCCCNC(=S)N/N=C/c1ccc(O)cc1O
inactive: [1] 50.7% | [2] 37% | [3] 113% | [4] 89.1% | [5] 59.6% | [6] 63.5% | [7] 63.4% | [8] 56.5% | [9] 60.6% | [10] 88.7% | [11] 75.4% | [12] 74.2% | [13] 49.8% | [14] 57.8% | [15] 77% | [16] 55.9% | [17] 91.1% | [19] 48.5%

CC(O)c1cc[cH-]c1.[Fe+2].c1cc[cH-]c1 (stereo not given)
inactive: [1] 95.3% | [2] 110% | [3] 92% | [4] 105% | [5] 98.2% | [6] 98.2% | [7] 98.2% | [8] 108% | [9] 126% | [10] 112% | [11] 109% | [12] 98.9% | [13] 86.5% | [14] 96% | [15] 89.8% | [16] 88% | [17] 103% | [19] 89.3%

CCCCCCCCCCCCCCCCNC(=S)N/N=C/c1ccc(OC)cc1
inactive: [1] 108% | [2] 102% | [3] 113% | [4] 99.8% | [5] 97.9% | [6] 88.5% | [7] 99.9% | [8] 93.2% | [9] 108% | [10] 109% | [11] 107% | [12] 93.5% | [13] 78% | [14] 110% | [15] 104% | [16] 92% | [17] 113% | [19] 106%

CC(C)(C)c1cc(C[P+](c2ccc(Cl)cc2)(c2ccc(Cl)cc2)c2ccc(Cl)cc2)cc(C(C)(C)C)c1O
inactive: [1] 99.1% | [2] 56.9% | [3] 87.2% | [4] 98% | [5] 85.4% | [6] 70% | [7] 85.8% | [8] 81.6% | [9] 92.6% | [10] 88% | [11] 76.2% | [12] 91.6% | [13] 64.4% | [14] 105% | [15] 98.7% | [16] 84.2% | [17] 98.5% | [19] 35.7%

O=C(NCCO)C(F)(F)F
inactive: [1] 96.9% | [2] 104% | [3] 101% | [4] 94.6% | [5] 97.1% | [6] 103% | [7] 115% | [8] 102% | [9] 103% | [10] 111% | [11] 105% | [12] 102% | [13] 94.2% | [14] 102% | [15] 101% | [16] 95.9% | [17] 107% | [19] 99.3%
